Compound activity: PubChem, National Center for Advancing Translational Sciences (NCATS)
In the library only some 8% were active in any assay of this set; here they are far more common.
HCV inhibitor = inhibitors of hepatitis C virus infection; actives 3.4% (n = 340,000); Huh7.5.1 HCVcc-Cre infection, luciferase reporter, 44 h; Potency, µM (series often up to 41.8 µM), most hits filed as inhibitors; AID 651820; active = well fitted inhibition curve with a large enough effect; inconclusive = small, poorly fitted or top-dose-only effect, or another doubt; inactive = no such curve, though single readings can be large or run the other way
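Whole-lifecycle infectious HCVcc-Cre system; cells 1,000/well, compound then virus (~0.5 moi) added 4 h after plating, 44 h culture. Luciferase read 15 sec following 15 min substrate incubation, room temp.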
FMDV antiviral = foot and mouth disease virus antiviral activity; AID 1159524; actives 1.2% (n = 410,000); Potency, µM (doses to about 57.9 µM), most hits filed as inhibitors; FMDV antiviral cell-based qHTS; calls by dose curve; tested in HEK293T cells; also: read-out not given here; nearly all actives have a fitted effect of over 45% in size
HCMV inh = blocks human cytomegalovirus replication | AID 1259415 | activity change, negative = inhibition, % at 57.5 µM | actives 4.5% (n = 410,000) | HFF cells, HCMV-luciferase reporter, 72 h; hits give low values; in the data active = activity change below about -60%; inconclusive = no clear call, values can overlap the other calls; inactive = above about -39%
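After 16 h attachment at 37C, HFF cells received test compound and HCMV-luciferase (1 PFU/cell); reporter luminescence read 72 h later, data normalized against buffer-only and known inhibitor Salinomycin.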
LASV entry inh = Lassa virus entry inhibition. Lassa virus pseudotype entry inhibition, cell reporter. Potency, µM (doses to about 37.9 µM), most hits filed as inhibitors. actives 1.2% (n = 300,000). AID 540256; calls by dose curve; tested in HEK293 cells; also: nearly all actives have a fitted effect of over 50% in size
SARS PLpro yeast = inhibitors of SARS-CoV papain-like protease in yeast; S. cerevisiae expressing SARS-CoV PLpro, growth rescue; Potency, µM (doses to about 32.9 µM), hits mostly activators; actives 0.19% (n = 330,000); AID 485353; calls by dose curve; also: nearly all actives have a fitted effect of over 55% in size
Marburg entry inh = inhibitors of Marburg virus binding or cell entry. Marburg virus pseudotyped entry inhibition, cell reporter. Potency, µM (titrated, usually from 37.8 µM), actives largely listed as inhibitors. actives 1.8% (n = 300,000). AID 540276; calls by dose curve; tested in HEK293 cells
Hits are given with their value; i = inactive; ? = inconclusive; nt = not tested or not shown.

SMILES | HCV inhibitor | FMDV antiviral | HCMV inh | LASV entry inh | SARS PLpro yeast | Marburg entry inh
COc1ccccc1CCn1cnc(Cc2cccc(F)c2)c1C(C)C | nt | 22µM | ? | nt | nt | nt
COc1ccc(N2CCN(Cc3csc(C)c3-c3ccc(C)cc3)CC2)cc1 | ? | ? | -68.1 | ? | i | ?
Cc1ccc(NC(=O)CN2C(=O)COc3ccc(S(=O)(=O)N4CCCC4)cc32)cc1C | i | i | i | ? | i | i
Fc1ccc(CNC(=S)Nc2ccc(Cl)cc2)cc1 | i | i | ? | i | ? | i
COC(=O)C(C)Sc1ncnc2c1c(-c1ccccc1)cn2-c1ccc(F)cc1 (stereo not drawn) | nt | i | i | i | nt | ?
CC1CCCN(c2nc3c(-c4ccc(Cl)cc4)nnn3c3ccccc23)C1 (stereo not drawn) | nt | i | i | ? | nt | i
CCOC(=O)CC(NC(=O)CCc1c(C)nc2c(c1C)c(=O)n(C)c(=O)n2C)c1ccc(OCC)c(OC)c1 (stereo not drawn) | nt | i | i | i | nt | i
CN1CCN(c2ncnc3scc(-c4ccccc4Cl)c23)CC1 | i | ? | -73 | i | i | ?
Cc1cc(O)c(C(c2ccccc2Cl)N2CCN(c3ccccc3)CC2)c(=O)n1Cc1ccco1 (stereo not drawn) | nt | ? | i | i | nt | nt
CCN(CC)CCNc1ccc(CO)c2sc3ccccc3c(=O)c12 | ? | ? | -95.8 | ? | i | 11.2µM
COc1ccc(C(=O)C[n+]2ccc3c(c2)nc(-c2ccc(OC)cc2OC)n3C)cc1 | i | i | -99 | i | i | i
O=C(OCc1nnc(-c2ccccc2)o1)c1ccccc1 | i | i | i | nt | i | i
CCCc1c(-c2ccc(O)cc2)nn(-c2ccc(O)cc2)c1-c1ccc(O)cc1 | ? | i | nt | 0.291µM | i | ?
O=C(Nc1c(C(=O)N2CCN(c3ccc(F)cc3)CC2)oc2ccccc12)c1c(F)cccc1F | nt | i | i | i | nt | nt
O=C1[C@@H]2[C@@H]3C[C@@H]([C@H]4ON=C(c5ccc(Cl)cc5)[C@@H]34)[C@@H]2C(=O)N1c1ccc2c(c1)OCO2 | i | i | i | i | i | ?
CCc1ccccc1NC(=O)Nc1ccc2c(c1)N(CC)C(=O)c1ccccc1S2 | nt | i | -84.0 | i | nt | i
O=C(C=C1SCCS1)/C=C/c1ccco1 | i | ? | i | 11µM | i | ?
Cc1ccc(NC(=O)CSc2nc3ccccc3c(=O)n2CCCN2CCCCC2)cc1Cl | 2µM | i | -97 | ? | i | ?
Cc1ccc2nc(SCC(=O)N3CCN(C(=O)c4ccco4)CC3)[nH]c2c1 | i | i | i | i | i | i
COC(=O)C1=C(C(=O)OC)[C@@H]2N(C)c3ccccc3[C@@]23C[C@@H](CO)N(C(=O)c2ccc(Br)cc2)C3=N1 | nt | nt | nt | nt | nt | i
Cc1ccc(C)c(NC(=O)C(Cc2ccccc2)N2Cc3ccccc3C2=O)c1 (stereo not drawn) | nt | ? | -90 | i | nt | nt
CCCCC(CC)C(=O)Oc1ccc(O)c(C(C)(C)C)c1 (stereo not drawn) | ? | i | ? | 10µM | i | ?
CC(C)(C)OC(=O)N(CCc1ccccc1)Cc1ccccc1OCc1ccc(NC(=O)C2CCC2)cc1 | 0.56µM | i | ? | nt | nt | nt
Cc1cccc(N2CCN(S(=O)(=O)c3ccc4c(c3)CC(C)N4C(=O)C3CC3)CC2)c1C (stereo not drawn) | ? | ? | -61 | nt | i | nt
CCc1cccc(NC(=O)Cn2c(=O)n(CCc3ccc(OC)c(OC)c3)c(=O)c3ccccc32)c1 | nt | i | i | i | nt | ?
SMILES | HCV inhibitor | FMDV antiviral | HCMV inh | LASV entry inh | SARS PLpro yeast | Marburg entry inh
O=C(N/N=C/c1ccc[nH]1)c1ccc(COc2cccc3cccnc23)cc1 | 0.794µM | 8.91µM | -97.1 | ? | i | ?
Cc1ncc(CO)c2c1Oc1nc(-c3ccccc3)nc(SCC(=O)N3CCOCC3)c1C2 | ? | i | i | ? | i | ?
O=C(NNC(=O)c1ccc(NC(=O)c2ccccc2)cc1)c1ccc(F)cc1 | i | i | i | nt | i | nt
O=C(Nc1nnc(SCc2cc(=O)c3ccccc3[nH]2)s1)c1ccccc1 | nt | ? | i | i | nt | nt
COc1cc(NC(=O)C2CC(=O)N(Cc3ccco3)C2)c(OC)cc1Cl (stereo not drawn) | i | i | i | nt | i | nt
COc1ccc(-n2ccc(-c3sc(NCc4cc(OC)c5c(c4)OCO5)nc3C)n2)cc1 | nt | i | nt | nt | nt | nt
O=C(Cc1cccs1)N(Cc1cccs1)C1(C(=O)NC2CCCC2)CCCCC1 | ? | ? | ? | i | i | i
COc1cccc(NC(=O)CN(C)C(=O)c2ccccc2-c2nc3ccccc3s2)c1 | i | i | i | i | i | 7.1µM
O=C(Nc1ccc(Cl)cc1)Nc1nnc(CSCc2ccccc2)s1 | i | i | -70 | i | i | i
CN(Cc1ccccc1)C(=O)c1cccc(NC(=O)Cc2ccc([N+](=O)[O-])cc2)c1 | ? | ? | i | nt | i | nt
CN1CCOc2ccc(S(=O)(=O)N3CCN(S(=O)(=O)c4c(F)cccc4F)CC3)cc21 | nt | nt | nt | nt | i | nt
COC(=O)C1=C(C)NC(=O)/C1=C\c1cc(C)n(-c2c(C)cccc2C)c1C | ? | nt | -62 | ? | i | 12µM
CN(CCc1ccccc1)C(=O)c1ccc(NC(=O)Cc2ccc(NC(=O)C3CCCN(C(=O)C4CCCC4)C3)cc2)cc1 (stereo not drawn) | ? | ? | -68 | nt | nt | nt
Cc1nc(C)c(-c2csc(Nc3cccc(O)c3)n2)s1 | 25.1µM | i | i | i | i | ?
CCCc1cc(=O)oc2cc(OCC(=O)NCCN3CCOCC3)c(Cl)cc12 | nt | i | -79 | nt | nt | nt
CCOc1ccc(-n2cc(-c3ccccc3)c3c(N4CCN(c5ccccc5OC)CC4)ncnc32)cc1 | nt | i | i | i | nt | nt
O=C(NC1CCCc2ccccc21)c1cn2ccccc2n1 (stereo not drawn) | ? | i | i | i | i | i
CCOC(=O)c1c(C)[nH]c(C(=O)OCC(=O)NC(C)(C)C)c1C | 14µM | i | -80 | ? | i | i
CC1(C)OC(=O)C=C[C@@]2(C)C1C[C@@H](O)[C@]1(C)C2CC[C@@]2(C)C(c3ccoc3)OC(=O)[C@H]3O[C@]321 (stereo partly drawn) | nt | i | nt | nt | nt | nt
Cc1cccc(C)c1C(OCCN(C)C)C1CCCCC1 (stereo not drawn) | ? | ? | i | ? | i | 21µM
Cc1ccc(-n2c(C)cc(/C=N/NC(=O)c3ccncc3)c2C)cc1 | ? | i | i | i | i | i
CCCCCCCCCCCCCCCCCCNC(=O)OC[C@@H](COP(=O)([O-])OCC[n+]1ccsc1)OC | nt | nt | nt | nt | nt | i
CSc1ccc(Nc2nn(-c3ccc(OC(F)(F)F)cc3)nc2C(C)=O)cc1 | nt | i | ? | i | nt | i
COc1ccc2c(C)nc(Nc3nc(C)c(C)c(=O)[nH]3)nc2c1 | ? | i | -102 | ? | i | ?
CNC(=O)c1ccc2c(c1)N=C(C)c1cc(C)ccc1S2 | nt | i | i | i | nt | ?
COc1nc(N(C)S(=O)(=O)c2ccc(C)cc2)nc(C)c1Cl | ? | i | -61 | i | i | i
Cc1c(C(N)=O)c(-c2ccccc2)nn1-c1ccccc1 | i | i | i | i | i | i
CCS(=O)(=O)c1nc(S(=O)(=O)c2ccc(Cl)cc2)c(N2CCN(C)CC2)s1 | i | i | -77 | nt | i | nt
O=C(NC(=O)c1csnn1)Nc1ccccc1Cl | i | i | -83 | nt | i | nt
Cc1ccccc1OCc1nnc(SCC(=O)Nc2ccc3nc(SCC(=O)NC(C)(C)C)sc3c2)n1C | ? | 35µM | i | ? | i | ?
